Unmarked numbers belong to inactive results. Results filed as inconclusive are left out. Entries that show only a call come without a potency. Activity calls are given as the source filed them. Unless noted, the call rests on the fitted dose curve; in most records, active means well fitted curve in the direction sought with a large enough effect in the repeat runs; inconclusive means weak or mixed curves; inactive means no such curve, though single readings can be large; an effect the other way counts as inactive or inconclusive.
Assays:
[1] = qHTS assay to identify small molecule antagonists of the estrogen receptor alpha (ER-alpha) signaling pathway using the BG1 cell line in the presence of 0.1 nM 17-beta-estradiol - cell viability counter screen (AID 1259241); further: nearly all actives have a fitted effect of over 40% in size
Method in brief: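 CellTiter-Fluor read (30 min, 37C) on ER-alpha/ERE-luc VM7Luc4E2 cells; 22 hr compound treatment; agonist 0.1 nM E2 final; same-well multiplex.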

[2] = qHTS assay to identify small molecule antagonists of the androgen receptor (AR) signaling pathway using the MDA cell line in the presence of 0.5 nM R1881 - cell viability counter screen (AID 1259242); further: nearly all actives have a fitted effect of over 45% in size
Method in brief: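 Live-cell protease fluorescence, CellTiter-Fluor, 30 min at 37C. Cells: MDA-kb2, 3,000/well, preincubated 5 hr. Compounds plus 0.5 nM R1881 final, 16 hr, 37C, 0% CO2.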

[3] = biological target: Estrogen receptor (Homo sapiens) (UniProt P03372); experiment: qHTS assay to identify small molecule antagonists of the estrogen receptor alpha (ER-alpha) signaling pathway using the BG1 cell line in the presence of 0.1 nM 17-beta-estradiol (AID 1259244); further: nearly all actives have a fitted effect of over 50% in size
Method in brief: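 Luminescence after ONE-Glo (30 min, room temperature) measured ERE-luciferase activity in VM7Luc4E2 cells treated 22 h with compound and 0.1 nM final 17beta-estradiol as stimulator.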

[4] = qHTS assay to identify small molecule HDAC inhibitors (AID 1259364); further: potency means the concentration at half of the fitted maximal effect;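 further: wild-type HCT-116 cells with endogenous class I/II HDAC activity; nearly all actives have a fitted effect of over 45% in size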
Method in brief: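 HCT-116 (wild type), 1,500 cells/well, overnight; compound 2 hr 37C 5% CO2; HDAC-Glo I/II reagent 30 min RT; luminescence readout.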

[5] = qHTS assay to identify small molecule HDAC inhibitors - cell viability counter screen (AID 1259365); further: series mostly up to about 92 µM; nearly all actives have a fitted effect of over 50% in size
Method in brief: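 To flag cytotoxic hits, 1,500 wild-type HCT-116 cells per well, plated the day before, receive test compounds for 2hr at 37 C before CellTiter-Glo reagent and a luminescence read.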

[6] = qHTS assay to identify small molecule agonists of the sonic hedgehog signaling (Shh) pathway - cell viability counter screen (AID 1259366); further: nearly all actives have a fitted effect of over 50% in size
Method in brief: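 Fluorescence from CellTiter-Fluor reports live cells in this counter screen. NIH/3T3-derived Gli1-Luc reporter cells receive test compounds for 24hr at 37C; reagent goes in at 23hr.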

[7] = qHTS assay to identify small molecule antagonists of the sonic hedgehog signaling (Shh) pathway - cell viability counter screen (AID 1259367); further: nearly all actives have a fitted effect of over 55% in size
Method in brief: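 Conditioned medium drove Shh signaling in 3T3 Gli1-Luc cells exposed to compounds at 37C and 5% CO2. Viability was determined from CellTiter-Fluor fluorescence, with reagent incubated 1 hr after 23 hr of treatment.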

[8] = qHTS assay to identify small molecule agonists of the sonic hedgehog signaling (Shh) pathway (AID 1259368; calls by dose curve;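 further: NIH/3T3-derived 3T3Gli1-Luc cells carrying a stable Gli1-driven firefly luciferase reporter; series mostly up to about 92 µM; nearly all actives have a fitted effect of over 15% in size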)
Method in brief: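 Read-out: firefly luciferase luminescence from a Gli1 response element reporter stably integrated in NIH/3T3-derived 3T3Gli1-Luc cells, measured 30 min at room temperature after reagent addition. Compound exposure lasted 24 hr at 37 C, 5% CO2.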

[9] = qHTS assay to identify small molecule antagonists of the sonic hedgehog signaling (Shh) pathway (AID 1259369; calls by dose curve; further: nearly all actives have a fitted effect of over 45% in size; further: potency means the concentration at half of the fitted maximal effect)
Method in brief: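 Luminescence readout: firefly Luc under Gli1 response element in 3T3Gli1-Luc cells (NIH/3T3 clone). Antagonist mode, stimulation by conditioned medium; compound exposure 24hr at 37 C, 5% CO2.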

[10] = biological target: Estrogen receptor beta (Homo sapiens) (UniProt Q92731); experiment: qHTS assay to identify small molecule agonists of the estrogen receptor beta (ER-beta) signaling pathway (AID 1259377; active means well fitted activation curve with a large enough effect in the signal ratio in the repeat runs, not every such curve was filed as active; the % refers to the signal ratio)
Method in brief: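 Screening used GripTite ER-beta-UAS-bla cells held in 2% charcoal-stripped FBS medium. After overnight (16 hr) compound incubation at 37C, beta-lactamase activity was detected with a FRET substrate by fluorescence.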

[11] = biological target: Estrogen receptor beta (Homo sapiens) (UniProt Q92731); experiment: qHTS assay to identify small molecule antagonists of the estrogen receptor beta (ER-beta) signaling pathway (AID 1259378; active means well fitted inhibition curve with a large enough effect in the signal ratio in the repeat runs, not every such curve was filed as active; the % refers to the signal ratio)
Method in brief: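 ER-beta-UAS-bla HEK293T (GripTite) cells in 2% charcoal-stripped FBS medium were preincubated 6 hr at 37C, dosed with compound, then stimulated with 1 nM E2 (final) for 16 hr; beta-lactamase reporter read by B/G FRET fluorescence after 2 hr substrate loading.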

[12] = qHTS assay to identify small molecule agonists of the androgen receptor (AR) signaling pathway in the presence of an antagonist - cell viability counter screen (AID 1259379);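 further: MDA-kb2 human breast cancer cells carrying an MMTV luciferase reporter; series mostly up to about 92 µM; nearly all actives have a fitted effect of over 25% in size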
Method in brief: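 Viability counter screen: CellTiter-Fluor fluorescence, measured in the same wells as the luciferase read-out. MDA-kb2 cells, 3,000/well, with nilutamide at 3.0uM final and compounds at 15 concentrations, 16 hr at 37C, 0% CO2.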

[13] = biological target: Estrogen receptor (Homo sapiens) (UniProt P03372); experiment: qHTS assay to identify small molecule agonists of the estrogen receptor alpha (ER-alpha) signaling pathway in the presence of an antagonist (AID 1259383; calls by dose curve; further: top concentration of the series differs between compounds; nearly all actives have a fitted effect of over 15% in size)
Method in brief: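 Luciferase luminescence (ONE-Glo, 30min at room temperature) measured in VM7Luc4E2 cells after 22hr compound exposure at 15 concentrations, with 10.0nM ICI-182,780 final present; cells express endogenous ER-alpha and carry four EREs upstream of luciferase.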

[14] = qHTS assay to identify small molecule agonists or antagonists of the thyroid stimulating hormone receptor (TSHR) signaling pathway - wild type cell line counter screen (AID 1259384; calls by dose curve)
Method in brief: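 Wild-type HEK293 cells were plated 18 h at 37 C/5% CO2, pin-dosed with compound plus Ro20-1724 medium, held 30 min at room temperature, then given cAMP-d2 and anti-cAMP-cryptate; fluorescence was read after 1 h. Fifteen concentrations, triplicate.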

[15] = biological target: Thyrotropin receptor (Homo sapiens) (UniProt P16473); experiment: qHTS assay to identify small molecule antagonists of the thyroid stimulating hormone receptor (TSHR) signaling pathway (AID 1259385; calls by dose curve; further: nearly all actives have a fitted effect of over 20% in size)
Method in brief: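 TSHR-HEK293 cells were plated and held 18 h at 37C/5% CO2, then given compound plus Ro20-1724 and stimulated with TSH at 1.5 ng/mL final. After 30 min at room temperature, cAMP was detected with cAMP-d2/anti-cAMP-cryptate (1 h) by fluorescence.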

[16] = qHTS assay to identify small molecule agonists of the estrogen receptor beta (ER-beta) signaling pathway - cell viability counter screen (AID 1259380); further: nearly all actives have a fitted effect of over 30% in size; further: potency means the concentration at half of the fitted maximal effect
Method in brief: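 Luminescence read-out (CellTiter-Glo, 30 min, room temp) taken in the same wells as the beta-lactamase reporter assay; ER-beta-UAS-bla HEK293T cells exposed to DMSO-dissolved compounds for 16 hr at 37C in 2% charcoal-stripped FBS medium.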

[17] = qHTS assay to identify small molecule antagonists of the estrogen receptor beta (ER-beta) signaling pathway - cell viability counter screen (AID 1259382); further: series mostly up to about 92 µM; nearly all actives have a fitted effect of over 55% in size
Method in brief: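 Luminescent ATP read-out (CellTiter-Glo, 30 min, RT) taken in the same wells as the bla reporter assay. HEK293T ER-beta-UAS-bla cells in 2% charcoal-stripped FBS were exposed to compounds with 1nM E2 for 16 hr at 37C.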

Estrogen receptor beta (Homo sapiens), sequence (Q92731 whole entry, looked up): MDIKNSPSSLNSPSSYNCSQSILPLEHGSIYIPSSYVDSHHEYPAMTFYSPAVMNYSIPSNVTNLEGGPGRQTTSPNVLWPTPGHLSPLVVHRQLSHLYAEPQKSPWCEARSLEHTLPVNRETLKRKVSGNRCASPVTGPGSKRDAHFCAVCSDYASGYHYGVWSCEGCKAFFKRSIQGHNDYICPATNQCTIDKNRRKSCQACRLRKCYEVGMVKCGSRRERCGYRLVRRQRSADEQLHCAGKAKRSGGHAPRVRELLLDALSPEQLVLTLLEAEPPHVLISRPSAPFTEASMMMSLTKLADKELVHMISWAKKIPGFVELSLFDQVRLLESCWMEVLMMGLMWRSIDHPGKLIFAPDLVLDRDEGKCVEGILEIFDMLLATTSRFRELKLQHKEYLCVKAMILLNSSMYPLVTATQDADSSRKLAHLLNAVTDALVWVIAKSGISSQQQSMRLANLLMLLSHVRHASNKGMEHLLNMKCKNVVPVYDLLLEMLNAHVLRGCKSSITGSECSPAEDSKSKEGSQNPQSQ
Estrogen receptor (Homo sapiens), sequence (P03372 whole entry, looked up): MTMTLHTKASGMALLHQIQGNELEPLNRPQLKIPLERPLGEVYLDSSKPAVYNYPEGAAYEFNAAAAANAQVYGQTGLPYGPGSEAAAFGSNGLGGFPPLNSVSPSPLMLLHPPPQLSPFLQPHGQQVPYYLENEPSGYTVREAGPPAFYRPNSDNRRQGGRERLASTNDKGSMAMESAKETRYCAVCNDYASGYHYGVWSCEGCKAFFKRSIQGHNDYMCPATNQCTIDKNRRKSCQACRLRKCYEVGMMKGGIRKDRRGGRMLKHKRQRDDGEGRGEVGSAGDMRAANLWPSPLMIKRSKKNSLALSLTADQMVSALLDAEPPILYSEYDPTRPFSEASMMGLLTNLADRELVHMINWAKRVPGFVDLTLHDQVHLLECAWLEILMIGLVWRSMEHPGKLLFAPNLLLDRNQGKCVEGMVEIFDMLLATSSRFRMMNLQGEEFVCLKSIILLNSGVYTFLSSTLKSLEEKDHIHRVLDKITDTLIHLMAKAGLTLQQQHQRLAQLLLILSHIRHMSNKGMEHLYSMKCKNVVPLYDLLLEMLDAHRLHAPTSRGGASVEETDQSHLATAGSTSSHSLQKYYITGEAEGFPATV
Thyrotropin receptor (Homo sapiens), sequence (P16473 whole entry, looked up): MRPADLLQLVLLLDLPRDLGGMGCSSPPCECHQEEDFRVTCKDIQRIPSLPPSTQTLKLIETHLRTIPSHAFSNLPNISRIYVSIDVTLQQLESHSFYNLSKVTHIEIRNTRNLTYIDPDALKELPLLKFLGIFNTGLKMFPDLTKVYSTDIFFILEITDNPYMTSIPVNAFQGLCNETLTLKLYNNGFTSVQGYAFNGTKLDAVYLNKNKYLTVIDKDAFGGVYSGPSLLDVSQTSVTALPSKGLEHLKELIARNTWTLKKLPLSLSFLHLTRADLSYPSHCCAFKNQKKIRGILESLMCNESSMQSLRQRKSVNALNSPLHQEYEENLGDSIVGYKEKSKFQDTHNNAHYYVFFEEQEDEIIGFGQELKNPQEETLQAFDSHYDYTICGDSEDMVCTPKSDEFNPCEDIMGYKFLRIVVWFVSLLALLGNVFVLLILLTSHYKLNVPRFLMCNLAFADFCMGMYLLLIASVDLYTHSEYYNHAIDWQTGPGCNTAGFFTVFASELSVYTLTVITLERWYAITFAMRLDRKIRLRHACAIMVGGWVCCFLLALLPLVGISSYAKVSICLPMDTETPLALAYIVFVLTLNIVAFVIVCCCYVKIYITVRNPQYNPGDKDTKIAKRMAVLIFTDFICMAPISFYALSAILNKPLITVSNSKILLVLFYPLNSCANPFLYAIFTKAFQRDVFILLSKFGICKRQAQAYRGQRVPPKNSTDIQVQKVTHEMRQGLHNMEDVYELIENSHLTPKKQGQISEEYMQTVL

Compound | Potency [1] | outcome [2] | Potency [3] | Potency [4] | outcome [5] | Potency [6] | Potency [7] | outcome [8] | Potency [9] | Potency [10] | outcome [11] | Potency [12] | outcome [13] | outcome [14] | outcome [15] | Potency [16] | outcome [17]
O=C(/N=N/C(=O)OCc1ccccc1)OCc1ccccc1 | inactive | inactive | inactive | inactive | inactive | inactive | inactive | inactive | inactive | inactive | inactive | inactive | inactive | inactive | inactive |  | 
C=C(C)C(=O)OCc1ccccc1 | inactive | inactive | inactive | inactive | inactive | inactive | inactive | inactive | inactive |  |  |  | inactive |  |  | inactive | inactive
O=S(=O)(O)c1cc(O)c2ccc(Nc3ccccc3)cc2c1 | inactive | inactive | inactive | 24.3 µM (active) | inactive | inactive | inactive | inactive | inactive | inactive | inactive | inactive | inactive |  |  |  | inactive
CN(C)CCOCCO | inactive | inactive | inactive | inactive | inactive | inactive | inactive | inactive | inactive |  |  | inactive | inactive | inactive | inactive | inactive | inactive
O=C1CCCC(=O)O1 | inactive | inactive | inactive | inactive | inactive | inactive |  | inactive | inactive | inactive | inactive | inactive | inactive | inactive | inactive | inactive | inactive
On1nnc2ccccc21 | inactive | inactive | inactive | inactive | inactive | inactive | inactive | inactive | inactive |  |  | inactive | inactive | inactive | inactive | 1.54 µM (active) | 
C=C(C)C(=O)OCCOP(=O)(O)OCCOC(=O)C(=C)C | inactive | inactive | inactive | inactive | inactive | inactive |  | inactive | inactive | inactive | inactive | inactive | inactive | inactive |  | inactive | inactive
COC(=O)CCCCCCCC(=O)OC | inactive | inactive | inactive | inactive | inactive | inactive | inactive | inactive | inactive | inactive | inactive |  | inactive | inactive | inactive | inactive | inactive
Cc1ccc(S(=O)(=O)O)c(C)c1 | inactive | inactive | inactive | inactive | inactive | inactive | inactive | inactive | inactive |  |  | inactive | inactive | inactive | inactive | inactive | inactive
CCCCCCN | inactive | inactive | inactive | inactive | inactive | inactive | inactive | inactive | 61.1 µM (active) |  |  | inactive | inactive | inactive | inactive | inactive | inactive
c1ccc2nccnc2c1 | inactive | inactive | inactive | inactive | inactive | inactive | inactive | inactive | inactive | inactive |  | inactive | inactive | inactive | inactive | inactive | inactive
CCCCCCCCC(=O)Cl | inactive | inactive | inactive | inactive | inactive | inactive | inactive | inactive | inactive |  |  | inactive | inactive |  |  | inactive | 
CCOCCOC(=O)/C=C/c1ccc(OC)cc1 | inactive | inactive | inactive | 11.9 µM (active) | inactive | inactive | inactive | inactive | inactive |  |  |  | inactive | inactive |  | inactive | inactive
CC(C)OC(=O)CCCCC(=O)OC(C)C | inactive | inactive | inactive | inactive | inactive | inactive |  | inactive | inactive | inactive | inactive | inactive | inactive | inactive | inactive | inactive | inactive
CC1=CCC(C(C)C)=CC1 | inactive | inactive | inactive | inactive | inactive | inactive | inactive | inactive | inactive |  |  | inactive | inactive |  |  | inactive | 
CCCCCCOC(=O)CC | inactive | inactive | inactive | inactive | inactive | inactive |  | inactive | inactive | inactive | inactive | inactive | inactive |  |  | inactive | 
ClCCCl | inactive | inactive | inactive | inactive | inactive | inactive | inactive | inactive | inactive |  |  | inactive | inactive |  |  | inactive | inactive
Cc1ccc2c(c1)OCC(=O)CO2 | inactive | inactive | inactive | inactive | inactive | inactive | inactive | inactive | inactive | inactive | inactive |  | inactive | inactive | inactive | inactive | inactive

Source: PubChem BioAssay (Tox21)
